High-throughput results as filed in PubChem BioAssay.
Rv3671c protease – inhibitors of M. tuberculosis serine protease Rv3671c; hit rate 0.048% among 320,000; AID 2606; P9WHR9; inhibition, % at 5.96 µM; in the data active means inhibition above about 38%;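 further: extracellular domain of Rv3671c used as enzyme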
Target sequence (P9WHR9 whole entry, looked up, the tested form may be a part): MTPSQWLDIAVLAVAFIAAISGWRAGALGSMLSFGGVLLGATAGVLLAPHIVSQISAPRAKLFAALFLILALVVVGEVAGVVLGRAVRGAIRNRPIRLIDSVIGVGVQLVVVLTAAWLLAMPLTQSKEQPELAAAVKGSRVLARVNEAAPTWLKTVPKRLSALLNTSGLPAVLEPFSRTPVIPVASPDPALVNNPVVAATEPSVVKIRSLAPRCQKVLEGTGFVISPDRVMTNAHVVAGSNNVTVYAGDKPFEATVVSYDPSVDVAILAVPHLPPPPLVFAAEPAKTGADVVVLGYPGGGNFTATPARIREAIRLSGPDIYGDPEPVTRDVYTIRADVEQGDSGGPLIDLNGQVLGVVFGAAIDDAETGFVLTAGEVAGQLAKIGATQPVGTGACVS
BioA inh – blocks M. tuberculosis BioA enzyme activity; purified M. tuberculosis BioA enzyme, plate reader; inhibition, % at 9.99 µM; hit rate 0.096% among 360,000; AID 602481; in the data active means inhibition above about 40%
GDH-TPI counter-1 – inhibits GDH-TPI coupling enzymes, artifact for Mtb FBA screen. AID 588335. inhibition, % at 4.8 µM. GDH-TPI coupled enzyme counterscreen, NADH absorbance. hit rate 1.2% among 360,000; in the data active means inhibition above about 30%
FadD28 binding – M. tuberculosis FadD28 bisubstrate binding inhibition; FadD28 bisubstrate probe binding, fluorescence polarization; inhibition, % at 12.5 µM; hit rate 0.22% among 360,000; AID 588549; in the data active means inhibition above about 8.5%, passing the limit was not always enough
Mtb FBA inh – inhibitors of M. tuberculosis fructose-bisphosphate aldolase. P9WQA3. purified M. tuberculosis FBA, fluorescence read-out. hit rate 2.3% among 360,000. inhibition, % at 1 µM
Mtb FBA confirm – Mtb FBA inhibition, confirmed. AID 651616. hit rate 78% among 5,600. shares compounds with Mtb FBA inh. purified M. tuberculosis FBA, fluorescence read-out. inhibition, % at 1 µM
GDH-TPI counter-2 – inhibits GDH-TPI coupling enzymes, flagging Mtb FBA hits; shares compounds with Mtb FBA inh; GDH-TPI coupled enzyme counterscreen, fluorescence; inhibition, % at 1 µM; hit rate 81% among 5,600; AID 652141; in the data active means inhibition above about 10%
Large screens that a line does not name were inactive (follow-up assays come after a bar, where shown). A selection: hits, their analogues and other compounds. The true share with any hit is near 3%. Unless noted, no stated cut-off is given here; in the data, active means inhibition above about 27%; inactive means the rest.

COc1ccc(P2(=O)Nc3ccccc3N2)cc1	none
Cc1ccc(S(=O)(=O)N[C@H]2CC[C@@H](CC(=O)NC3CCCCC3)O[C@H]2CO)cc1	none (no result: Rv3671c protease, GDH-TPI counter-1, FadD28 binding, Mtb FBA inh)
O=C(C[C@@H]1C=C[C@@H](NS(=O)(=O)c2ccc(F)cc2)[C@@H](CO)O1)NC1CCC1	none (no result: Rv3671c protease, GDH-TPI counter-1, FadD28 binding, Mtb FBA inh)
CC1C(c2ccccc2)=Nn2c(=O)n(-c3ccccc3)c(=O)n21 (stereo unspecified)	Mtb FBA inh 103.4 (no result: Rv3671c protease) | Mtb FBA confirm active | GDH-TPI counter-2 active
CCCCN(C)C(=O)c1cc2c(s1)-c1ccccc1S(=O)(=O)C2	none
CCOc1ccc(-c2cc(C(=O)NCC3CCCO3)c3ccccc3n2)cc1 (stereo unspecified)	none (no result: BioA inh)
C[C@@H]1CN([C@@H](C)CO)C(=O)c2cc(NS(=O)(=O)c3cn(C)cn3)ccc2O[C@@H](C)CCCCO[C@H]1CN(C)Cc1ccncc1	none (no result: Rv3671c protease, GDH-TPI counter-1, FadD28 binding, Mtb FBA inh)
CC(=O)Nc1cc(-c2ccc(F)cc2)cn2c(-c3ccc(S(C)(=O)=O)cc3)cnc12	Mtb FBA inh 57 (no result: Rv3671c protease) | Mtb FBA confirm 89 | GDH-TPI counter-2 69
Cc1c(Cc2ccccc2)c(=O)oc2c(C)c(OCC(=O)N[C@@H](Cc3ccccc3)C(=O)O)ccc12	Mtb FBA inh 53 | Mtb FBA confirm active | GDH-TPI counter-2 active
Cc1ccc(S(=O)(=O)N(C)C)cc1NC(=O)C1CCCCN1S(=O)(=O)c1ccccc1 (stereo unspecified)	Mtb FBA inh 106 | Mtb FBA confirm 132 | GDH-TPI counter-2 108
COC(=O)c1cc(NC(=O)CN(C)Cc2ccccc2)cc(C(=O)OC)c1	Mtb FBA inh 34.5 | Mtb FBA confirm inactive | GDH-TPI counter-2 22.1
C[C@@H]1CN([C@@H](C)CO)C(=O)c2cccc(NC(=O)c3ccc(-c4nccs4)cc3)c2O[C@H]1CN(C)S(=O)(=O)c1ccc(F)cc1	none (no result: Rv3671c protease, GDH-TPI counter-1, FadD28 binding, Mtb FBA inh)
COC(=O)C1=CN(Cc2ccc(F)cc2)C=C(C(=O)OC)C1c1ccc(O)c(OC)c1	none (no result: Rv3671c protease)
C[C@H]1CN([C@@H](C)CO)C(=O)Cc2cc(NC(=O)CCC(F)(F)F)ccc2O[C@H]1CN(C)Cc1ccc(C(=O)O)cc1	none (no result: Rv3671c protease, GDH-TPI counter-1, FadD28 binding, Mtb FBA inh)
O=C(O)c1ccc(-n2cc(-c3cc4ccccc4oc3=O)[nH]c2=S)cc1	Mtb FBA inh 32 (no result: Rv3671c protease, BioA inh) | Mtb FBA confirm 139 | GDH-TPI counter-2 99
OCCN(CCO)c1ncnc2c1sc1nc(N3CCOCC3)c3c(c12)CCCC3	none
COC1OC(CO)C(O)C(O)C1O (stereo unspecified)	Mtb FBA inh 33 | Mtb FBA confirm 55 | GDH-TPI counter-2 45
CCOC(=O)c1cnc2c(C)cccc2c1NCc1ccco1	none
CCCCN(C(=O)NC(=O)C1=C(N2CCOCC2)/C(=C/c2ccccc2)CC1)S(C)(=O)=O	Mtb FBA inh 44 | Mtb FBA confirm 128 | GDH-TPI counter-2 83
C[C@H](NC(=O)c1cc2cc(Cl)ccc2n1C)C(=O)N1CCC[C@H]1C(=O)O	none
CN(C)C(=O)c1ccc(-c2ccc3c(c2)[C@@H]2[C@@H](CCN2C(=O)c2ccccn2)[C@H](CO)N3)cc1	none (no result: Rv3671c protease, GDH-TPI counter-1, FadD28 binding, Mtb FBA inh)
COc1ccc2c(COC(=O)c3n[nH]c4ccccc34)cc(=O)oc2c1	Mtb FBA inh 35 | Mtb FBA confirm 124 | GDH-TPI counter-2 107
O=C(NCC[C@@H]1CC[C@H](NS(=O)(=O)c2cccc(F)c2)[C@H](CO)O1)C1CC1	none (no result: Rv3671c protease, GDH-TPI counter-1, FadD28 binding, Mtb FBA inh)
COc1cccc(NC(=O)Cc2nnc(SCC(=O)c3ccccc3)n2C)c1	Mtb FBA inh 83 (no result: Rv3671c protease) | Mtb FBA confirm 161 | GDH-TPI counter-2 122
CCCNC(=O)C[C@@H]1CC[C@H]2[C@@H](COc3ccc(NC(=O)Nc4cccc(C)c4)cc3C(=O)N2C)O1	none (no result: Rv3671c protease, GDH-TPI counter-1, FadD28 binding, Mtb FBA inh)
Cc1ccc(NC(=O)Cn2c(=O)oc3ccccc32)cc1C	none
CCCCCCc1c(C)c2ccc(OCC(=O)N[C@@H](Cc3ccccc3)C(=O)O)cc2oc1=O	Mtb FBA inh 73 | Mtb FBA confirm active | GDH-TPI counter-2 active
O=c1n(-c2ccccc2)c(=O)n2n1CC(O)C2	none
CO[C@@H]1CN(C)C(=O)c2ccc(NS(=O)(=O)c3cn(C)cn3)cc2OC[C@@H](C)N(Cc2cccc(C(F)(F)F)c2)C[C@H]1C	none (no result: Rv3671c protease, GDH-TPI counter-1, FadD28 binding, Mtb FBA inh)
